From PubChem BioAssay (NCI)
The panel holds about 83,000 compounds, 20% with a hit somewhere; the sample as a whole holds those more often.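 Plates (96-well) were seeded with cells, treated with compound at one concentration, and incubated for 48 hours before percent growth was determined.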 The source made the active and inactive calls.

Test system: PC-3 prostate
Assay: NCI-60 one-dose screen, 48 h (100 = growth as untreated, 0 = no growth, -100 = all killed)
Details: 10 µM unless noted
Description: Growth inhibition of the PC-3 human tumor cell line is measured as a screen for anti-cancer activity. Cells are grown in 96 well plates and exposed to the test compound for 48 hours. Compounds are tested at a single concentration, which is 10^-5 M for most compounds. The reported endpoint is percent growth (GI% or GIPRCNT), where numbers from 0 - 100% represent growth inhibition, and numbers from -100% - 0 represent cell death. For example, a value of 40 represents 60% growth inhibition. A value of 0 means no net growth occurred over the course of the experiment. A value of -40 indicates 40% of cells at the beginning of the experiment died by the end of the experiment. A value of -100 means all cells are dead at the end of the experiment.
NCI-60 Human Tumor Cell Lines Screen was performed using the standard one-dose NCI protocol, which is described in more detail at https://dtp.cancer.gov/discovery_development/nci-60/default.htm.
Compounds with GIPRCNT values below 10 were considered active. Activity score was based on GIPRCNT using the following formula: […]
Score is 0 for GIPRCNT values of 100 or above, 50 for GIPRCNT values of 0, and 100 for GIPRCNT values of -100.

| SMILES | growth |
| --- | --- |
| COc1ccc2c(c1)C(C)Cc1c(N(C)C)ncnc1N2C (stereo not given) | 26.4% (inactive) |
| C=C1C(=O)O[C@H]2[C@H]1CC/C(Cn1cc(-c3ccsc3)nn1)=C\CC[C@@]1(C)O[C@@H]21 | -20.4% (active) |
| Cc1cccc(-n2c(C)nc3ccc(NC(=O)NCCCl)cc3c2=O)c1 | 93.5% (inactive) |
| Cn1c(C(N)=O)cc2c1-c1nc(NC3CCCCC3)ncc1CCC2 | 94.8% (inactive) |
| CCOP(=O)(CCN1CCN(CCCCCOc2cc3c(cc2OC)C(=O)N2CCC[C@H]2C=N3)CC1)OCC | 76.2% (inactive) |
| C=C1C(=O)O[C@H]2[C@H]1CC/C(COC(=O)NCc1cc(OC)c(OC)c(OC)c1)=C\CC[C@@]1(C)O[C@@H]21 | 66.1% (inactive) |
| CC(C)(C)c1ccc(S(=O)(=O)Oc2ccc3c4c(c(=O)oc3c2)CCCCC4)cc1 | 32.9% (inactive) |
| CC1(C)OC2COC3(C(=O)O)OC(C)(C)OC3C2O1 (stereo not given) | 100% (inactive) |
| Clc1ccc(-c2nc(-c3ccco3)cn3ccnc23)cc1 | 60.2% (inactive) |
| O=C(NCCCN1CCN(CCCNC(=O)C2CCCCC2)CC1)C1CCCCC1 | 91.3% (inactive) |
| c1ccn2nnnc2c1 | 97.6% (inactive) |
| COc1cc(CCn2nnc3c(NCCCCO)ncnc32)cc(OC)c1 | 88.3% (inactive) |
| Cc1cc(Nc2nc(-c3ccncc3)nc3ccccc23)n[nH]1 | 61% (inactive) |
| Clc1ccc(/C=C/c2nc(N3CCOCC3)c3nc(Cl)c(Cl)cc3n2)cc1 | 102% (inactive) |
| CCn1c(=O)c2c(=O)c3c4c(oc3oc2c2ccccc21)C(=O)c1ccccc1C4=O | 42.4% (inactive) |
| CC/C(=C(\c1ccc(O)cc1)c1ccc(OCCN(C)CCN(C)C(=O)CCC(=O)c2c(C)[nH]c(/C=C3\N=C(c4ccc[nH]4)C=C3OC)c2C)cc1)c1ccccc1 | 61.4% (inactive) |
| COc1ccc(-c2nc3sccn3c2-c2ccnc(NCCCNS(=O)(=O)c3ccc(F)cc3)n2)cc1 | 21.1% (inactive) |
| O=C(CC(O)c1ccncc1)c1ccccc1 (stereo not given) | -17.2% (active) |
| Nc1c(C(=O)Nc2cccc(C(F)(F)F)c2)sc2nc3c(cc12)CCCCC3 | 53% (inactive) |
| Cc1cccc(NC(=O)c2sc3nc4c(cc3c2N)CCC4)c1C | 11.2% (inactive) |

| SMILES | growth |
| --- | --- |
| COc1ccc(C2=NN(c3ccc(S(N)(=O)=O)cc3)C(c3cn(-c4ccccc4)nc3-c3ccc(Cl)cc3)C2)cc1 (stereo not given) | 66.7% (inactive) |
| COc1ccc(/C=C/C(=O)c2ccc(NC(=O)CN3CCN(c4cc5c(cc4F)c(=O)c(C(=O)O)cn5C4CC4)CC3)cc2)cc1 | 92.4% (inactive) |
| CC1CCc2c(sc(NC(=O)CSc3nnc4ccccn34)c2C(N)=O)C1 (stereo not given) | 106% (inactive) |
| Clc1nc(Cl)c2ncn(C/C=C/Cn3cnc4c(Cl)nc(Cl)nc43)c2n1 | 66.6% (inactive) |
| CNC(=O)Cc1nc(-c2cccc(NS(=O)(=O)c3c(F)cccc3F)c2F)c(-c2ccnc(Nc3ccccc3)n2)s1 | 81.8% (inactive) |
| COc1ccc2c(c1)C(=O)/C(=C/c1ccc(O)cc1)O2 | 39.6% (inactive) |
| COc1cc(C2C=C(C)N=C3SC(C)=NN32)cc(OC)c1OC (stereo not given) | 95.3% (inactive) |
| COc1cccc2cc(-c3cc4ccccc4[nH]3)c(=NC(=O)c3ccc(Cl)cc3)oc12 | 38.5% (inactive) |
| CS(=O)(=O)N(c1cc(-c2ccc3ncnc(Nc4cccc(Cl)c4)c3c2)cnc1Cl)S(C)(=O)=O | 10.7% (inactive) |
| Nc1cccc2c1CN(C1CCC(=O)NC1=O)C2=O (stereo not given) | 91% (inactive) |
| CCCCNc1nnc(-c2cc(-c3cc4ccccc4o3)nn2-c2ccccc2)o1 | 83.6% (inactive) |
| COC1=CC(c2ccc[nH]2)=N/C1=C\c1[nH]c(C)c(C(=O)CCC(=O)Oc2ccc3c(c2)CCC2C3CC[C@]3(C)[C@@H](O)CC[C@@H]23)c1C (stereo not given in full) | 17.8% (inactive) |
| COc1cc2oc(-c3cccc(NC(=O)Nc4ccc5c(c4)OCO5)c3)cc(=O)c2c(OC)c1OC | 45.6% (inactive) |
| O=C(N/N=C/c1c(Cl)cccc1Cl)c1ccccc1Nc1ccnc(C(F)(F)F)c1 | 51% (inactive) |
| COc1ccc(/C=C\c2cc(OC)c(OC)c(OC)c2)c(NS(=O)(=O)c2ccc(C(C)(C)C)cc2)c1O | 34.5% (inactive) |
| Cc1ccc(C(=O)c2sc3nc4c(cc3c2N)CCCC4)c(C)c1 | 5.81% (active) |
| COc1cc2c(cc1OC)C1(C)N(CC2)C(=O)OC1(C)C (stereo not given) | 97.3% (inactive) |
| Cc1cc(Cl)ccc1OC(C)C(=O)Nc1nnc(C2CC2)s1 (stereo not given) | 99.2% (inactive) |
| COc1cc2nc(SCc3cc(OC)c(OC)c(OC)c3)n(Cc3ccccc3)c(=O)c2cc1OC | 48.8% (inactive) |
| O=C(c1ccccc1)C(Cl)C(Cl)c1ccccc1 (stereo not given) | 83% (inactive) |
